We go through 22 compounds from PubChem BioAssay (NCATS).

Test [1] relates to Zika virus NS2B-NS3 protease (linked construct). Description: Primary screen NINDS Rhodamine qHTS for Zika virus inhibitors (AID 1347160). Note: nearly all actives have a fitted effect of over 55% in size. Note: potency is the fitted concentration of half-maximal effect. A digest of the protocol:
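Purified NS2B-NS3 protease with the NS2B hydrophilic domain joined by a flexible linker (25 nM) in 10 mM Tris-HCl pH 8.0, 0.01% Tween 20, preincubated 15 min at RT with compound; Rhodamine110 peptide substrate 1.5 µM; fluorescence change over 15 min; 4-parameter Hill fit.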

A short description of test [2]: UWB1.289-WTBRCA1 Cancer Cell Toxicity qHTS against the NCATS CANVASS Library (AID 1347354). A digest of the protocol: (§1)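 qHTS cytotoxicity: compounds tested in 11 concentrations on 1000 seeded cells per well over 72 h; bortezomib served as control; signal from CellTiter-Glo luminescence.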
Test [3] can be described thus: qHTS for Hypoxia signaling pathway (HIF-1) agonists against the NCATS CANVASS Library (AID 1347375). A digest of the protocol:
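Inducers of HIF-1 signaling were detected in ME-180 cells bearing an HRE-driven beta-lactamase reporter after 17 h compound exposure. Activity came from CCF4-AM FRET emission ratio (460/530 nm) in qHTS format.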

Test [4] can be described thus: qHTS for Antimalaria activity screened against the NCATS CANVASS Library (AID 1347380). Note: nearly all actives have a fitted effect of over 40% in size. Note: potency is the fitted concentration of half-maximal effect. A digest of the protocol: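 Growth inhibition of asexual erythrocytic P. falciparum Dd2 was quantified by SYBR Green DNA staining. Cultures grew 72 h with compound (11-point series) in hypoxic gas at 37C; lysis and staining lasted 18 h.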
Test [5] is described as follows: COV-362 Cancer Cell Toxicity qHTS against the NCATS CANVASS Library (AID 1347352). Note: series mostly up to about 38 µM. The essentials:
as §1

A short description of test [6]: qHTS assay for small molecule disruptors of mitochondrial membrane potential screened against the NCATS CANVASS Library (AID 1347389). Note: nearly all actives have a fitted effect of over 60% in size. Note: potency is the fitted concentration of half-maximal effect. The essentials: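 Compounds tested in 11-point qHTS series on HepG2 cells for 1 hr; membrane-potential dye added for 30 min at 37C. Lower red-to-green ratio indicates loss of potential.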
A short description of test [7]: Panc-1005 Cancer Cell Toxicity qHTS against the NCATS CANVASS Library (AID 1347349). Note: series mostly up to about 38 µM; nearly all actives have a fitted effect of over 60% in size. A digest of the protocol:
(§2)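 1000 cells/well; 4 h settle; 11-pnt titration; 72 h, 37 degrees C, 5% CO2; CellTiter-Glo, 15min RT; luminescence read.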

The nature of test [8]: HPAF-II Cancer Cell Toxicity qHTS against the NCATS CANVASS Library (AID 1347346). Note: potency is the fitted concentration of half-maximal effect; nearly all actives have a fitted effect of over 55% in size. The essentials:
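Cytotoxicity in HPAF-II pancreatic cancer cells: 72 h treatment across 11 concentrations, ATP-based CellTiter-Glo luminescence endpoint.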

Test [9] in a line: UWB1.289 Cancer Cell Toxicity qHTS against the NCATS CANVASS Library (AID 1347347). Note: nearly all actives have a fitted effect of over 60% in size. Note: potency is the fitted concentration of half-maximal effect. The essentials: as §2

Inconclusive results are not listed. Values without a mark were called inactive. Activity calls are given as the source filed them. Calls come from the whole dose curve; as a rule, active = well fitted curve in the direction sought with a large enough effect; inconclusive = small, poorly fitted or top-dose-only effect, or another doubt; inactive = no such curve, though single readings can be large; an effect the other way counts as inactive or inconclusive. Bridge positions count the residues as written; N and C are the ends. Square brackets hold non-standard residues; d marks the D form. Side chains are listed from the residue outwards. Peptide text beside a SMILES is read from it. * marks the point of attachment. Phg(4-OMe) = COc1ccc([C@H](N)C(=O)O)cc1; d(aIle) = CC[C@H](C)[C@@H](N)C(=O)O; d(aThr) = C[C@@H](O)[C@@H](N)C(=O)O; NMeF = CN[C@@H](Cc1ccccc1)C(=O)O; Isobutyryl = CC(C)C(=O)*

In the case of `C/C=C/C1C=CC2CC(C)CC(C)C2C1C(=O)CC(=O)NC(CO)C/C=C/CCCCC` (stereo not given), in [1], the Potency was 11 µM (active). Further, the Potency entry in test [2] and in test [4] was “inactive” throughout. Also, in test [3], the result was inactive.

On to `C/C=C(/C)c1c(Cl)c(OC)c(C)c2c1Oc1c(Cl)c(O)c(Cl)c(C)c1C(=O)O2`, for which the values for the Potency in test [1] and in test [6] were 1.39 µM (active) and 2.63 µM (active), respectively. Further, the Potency result in [5] and in [4] was “inactive” each time. In addition, the call in [3] was inactive.

With `CC[C@H]1[C@H](C)[C@H](c2cc(OC)c(OC)cc2OC)[C@@H](C)[C@H](c2cc(OC)c(OC)cc2OC)[C@@]12C=C(OC)C(=O)C=C2OC`, the values for the Potency in test [1] and in test [4] were 27.7 µM (active) and 1.88 µM (active), respectively. In addition, in [3], the call was inactive.

Turning to `CC(C)C[C@@H]1c2c(O)c(C=O)c(O)c(C=O)c2O[C@]2(C)C=C[C@@H](C(C)C)C[C@H]12`, the Potency in test [1] is 13.9 µM (active). Besides, the Potency result in test [7], in test [5], in test [2] and in test [6] was “inactive” in each case. Moreover, the outcome in test [3] was inactive.

For the compound `O=C1CC2OCC=C3CN4C5CC3C2[C@@H]2N1c1ccccc1[C@]52C[C@@H]4C1=C[C@H]2C3CC4N(CC[C@@]45c4ccccc4N(C1=O)[C@@H]25)C/C3=C/CO` (stereo not given in full), in [1], the Potency result was “inactive”. Moreover, the figures for the Potency in [8] and in test [4] were 21.1 µM (active) and 2.36 µM (active), respectively.

Consider `C[C@H]1C=C[C@H]2CCCC[C@@H]2[C@H]1C(=O)[C@H]1CC2=C(C(=O)O)CCN2C1=O`, for which, in [1], the Potency is 11 µM (active). In addition, the Potency entry in [9], in test [4] and in test [6] was “inactive” in each case. Further, the compound was called inactive in test [3].

As to `C[n+]1cc2cc(C(N)=O)[nH]c3c(=N)c(Cl)c(N)c1c23`, the Potency in test [1] is 44 µM (active). Moreover, the Potency entry in test [9] and in test [4] was “inactive” each time.

As to `COC12OC1(C13OC1(OC)C(=O)c1cc4cc(C)oc(=O)c4c(O)c1C3O)C(O)c1c(cc3cc(C)oc(=O)c3c1O)C2=O` (stereo not given), the Potency in [1] was 3.11 µM (active). Further, the Potency entry in [9], in [7] and in test [2] was “inactive” throughout.

As for `CC(C)[C@]12CC[C@@]3(C)[C@H](C)CC[C@H](O)[C@@]3(CC1)c1cc3c(cc12)[nH]c1ccccc13`, the results for the Potency in [1] and in test [6] were 27.7 µM (active) and 11.7 µM (active), respectively. For the same compound, the Potency result in [2] is “inactive”.

`CCC(=O)N[C@@H](C[C@H](C)C(Cl)(Cl)Cl)C(=O)N1C(=O)C=C(OC)[C@@H]1CC(C)C`: the Potency result in [1], in test [9], in test [7], in test [5], in [2] and in [4] was “inactive” in each case. For the same compound, in test [6], the Potency entry was “inactive”.

Consider `C=C1CC[C@@H](O[C@H]2C[C@@](O)([C@H](C)NC(=O)c3[nH]c(C)c(Cl)c3Cl)[C@H](O)[C@@H](C)O2)[C@@H]2C=C[C@H](C)C(/C(O)=C3/C(=O)[C@H](C(C)C)N([C@@H]4O[C@H](C)[C@H](OC(N)=O)[C@H](OC(C)=O)[C@@H]4OC)C3=O)[C@@H]12` (stereo not given in full), for which, in test [1], the Potency was 15.6 µM (active). In addition, the Potency result in test [5] and in test [2] was “inactive” each time. The compound was classed as inactive in [3].

As for `CC(=O)O[C@H]1c2ccccc2-c2c3c(cc4c2[C@@H]1N(C(C)=O)CC4)OCO3`, in test [1], the Potency is 55.3 µM (active). The Potency entry in [2], in [4] and in [6] was “inactive” throughout. Further, the compound was classed as inactive in [3].

`C=C[C@@]1(C)CC[C@@H]([C@H](C)C(=O)/C=C/C(C)(C)O)O1`: the Potency in test [1] is 55.3 µM (active). The Potency entry in [2], in test [4] and in test [6] was “inactive” each time. In [3], the outcome was inactive.

Regarding `C=C1CC[C@@H](Br)C(C)(C)[C@]12CC=C(C)C(=O)C2`, the Potency result in [1], in test [9], in [7], in test [5], in [2] and in test [4] was “inactive” each time.

On to `O[C@H]1c2ccccc2-c2c3c(cc4c2[C@@H]1NCC4)OCO3`, for which, in test [1], the Potency is 49.3 µM (active). Also, the Potency entry in [2] was “inactive”. The compound was classed as inactive in test [3].

For the compound `COc1cc2c(cc1OC)[C@@H](c1ccc3c(c1)OCO3)C(C)C(C)C2=O` (stereo not given in full), the Potency result in test [1], in [5], in test [2] and in [4] was “inactive” in each case. For the same compound, the compound was classed as inactive in test [3].

As for `C/C=C(/C)c1cc(O)c(C)c2c1Oc1cc(O)cc(C)c1C(=O)O2`, the Potency is 24.7 µM (active) in test [1] and 10.5 µM (active) in [6]. Further, the Potency result in test [2] and in test [4] was “inactive” throughout. Also, the compound was classed as inactive in test [3].

Regarding `CC(C)=CCC[C@]12c3cc4c(cc3CC[C@@]1(C)[C@H](C)CC[C@@H]2O)[nH]c1ccccc14`, the Potency in test [1] was 24.7 µM (active); in [6], 20.9 µM (active). Moreover, the compound was called inactive in test [3].

On to `CC[C@H](C)[C@H]1NC(=O)[C@@H](NC(=O)C(C)C)[C@@H](C)OC(=O)[C@H](COC(=O)CNC(C)=O)NC(=O)[C@@H]([C@@H](C)O)NC(=O)[C@H](Cc2ccccc2)N(C)C(=O)[C@H](c2ccc(OC)cc2)NC1=O` (Isobutyryl-T[d(aIle)][Phg(4-OMe)][NMeF][d(aThr)]S([Gly-Ac]); ester 1-C), for which the Potency result in [1], in [9], in test [7], in test [5], in test [2] and in [4] was “inactive” throughout. Also, the Potency entry in [6] was “inactive”. Besides, the outcome in test [3] was inactive.

For the compound `Cc1occ2c1C(=O)c1c(cc(O)c(O)c1O)C2=O`, the Potency in [1] is 13.9 µM (active); in test [6] it was 7.41 µM (active). Moreover, the Potency result in test [2] was “inactive”.

As to `C/C=C(/C)c1c(Cl)c(O)c(C)c2c1Oc1c(Cl)c(O)c(Cl)c(C)c1C(=O)O2`, the Potency in [1] was 1.96 µM (active). For the same compound, the Potency result in [7], in test [2] and in [4] was “inactive” in each case. Moreover, in test [3], the result was inactive.

Consider `COc1cc2c(c(O)c1O)C(=O)c1c(coc1C)C2=O`, for which the Potency in test [1] is 3.11 µM (active); in test [9], 13.3 µM (active); in [4], 10.6 µM (active); in [6], 10.5 µM (active). Besides, the compound was classed as inactive in test [3].
